High-throughput results as filed in PubChem BioAssay.
A selection: hits, their analogues and other compounds. The true share with any hit is near 2.2%.
FUS yeast rescue: qHTS for Suppressors of FUS Proteinopathy: Primary screen using FUS-linked yeast assay; Potency, µM (series often up to 76.6 µM), actives largely listed as activators; S. cerevisiae FUS-expressing, growth rescue, OD600, 24 h; actives 0.24% (n = 390,000); AID 1347120, 2019;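 also: plate controls were DMSO vehicle for no effect and reference control for full effect; nearly all actives have a fitted effect of over 55% in size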
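Cultures pregrown in 2.5% raffinose medium are shifted to minimal medium containing 2% galactose to express toxic FUS. Compounds are tested at several concentrations. After 24hr at 30C, growth is quantified at 600 nm absorbance.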
Mito fusion yeast: qHTS Assay for Small Molecule Inhibitors of Mitochondrial Division or Activators of Mitochondrial Fusion; S. cerevisiae fusion-defective mutant growth rescue, CellTiterGlo 48 h; Potency, µM (top dose mostly 46.1 µM), inactives show at the highest dose growth rescue (activation), usual class: activators; actives 0.23% (n = 320,000); AID 485298, 2010; also: % of control where 0% means no effect; nearly all actives have a fitted effect of over 45% in size
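Read-out: ATP-based luminescence (CellTiterGlo, 10 min ambient) reporting growth of fusion-defective ts yeast after 48 hours at 37C on glycerol/ethanol YPEG medium in the presence of compound.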
Abeta rescue: qHTS for compounds that reverse cellular toxicity of Amyloid beta (A-beta) peptide in yeast: Primary Screen | yeast expressing A-beta42, growth rescue, OD600, 48 h; response scale: 0% DMSO, 100% iron-clioquinol control | Potency, µM (series often up to 46.1 µM), usual class: activators | actives 0.063% (n = 410,000); also: nearly all actives have a fitted effect of over 55% in size
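Yeast growth medium received pinned compounds, then yeast cells expressing toxic A-beta were added; plates incubated at 30 C for 48 hr. Growth read as absorbance at 600 nm, normalized to DMSO and equimolar FeCl3 plus clioquinol controls.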
TDP43 rescue: qHTS of TDP-43 Inhibitors; TDP-43 expressing yeast growth rescue, BacTiter-Glo, 24 h; Potency, µM (series often up to 46.1 µM), without a hit: at the top dose growth rescue (activation), hits mostly activators; actives 1.8% (n = 410,000); also: % of control where 0% means no effect; nearly all actives have a fitted effect of over 50% in size
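Luminescence from BacTiter-Glo reports growth of TDP-43-expressing yeast after 24 hr at 30 deg C with compound. Cells were raffinose-pregrown to mid-log, then seeded in galactose medium at OD600=0.02.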
aSyn yeast inh: qHTS of alpha-syn Inhibitors | Yeast expressing alpha-synuclein, growth rescue, BacTiter-Glo, 24 h | actives 0.14% (n = 370,000) | Potency, µM (top dose mostly 46.1 µM), for inactives: top-dose growth rescue (activation), usual class: activators; also: % of control where 0% means no effect; nearly all actives have a fitted effect of over 65% in size
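Galactose-induced alpha-syn yeast (OD600=0.02, raffinose-pregrown) + pinned cpd, 24 hr, 30 deg C; growth by BacTiter-Glo luminescence. Growth restoration scores as activation.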
* hit, by the source's call; i = inactive; u = inconclusive; x = no result given; [ ] = remark or other dose. Calls follow the shape of the dose curve; as a rule, active = well fitted curve in the direction sought with a large enough effect; inconclusive = small, poorly fitted or top-dose-only effect, or another doubt; inactive = no such curve, though single readings can be large; an effect the other way counts as inactive or inconclusive. Potency is read from the fitted curve at half-maximal effect.

SMILES	FUS yeast rescue	Mito fusion yeast	Abeta rescue	TDP43 rescue	aSyn yeast inh
COC(=O)CSc1nnc(-c2ccc(NS(=O)(=O)c3ccc(Cl)s3)cc2)o1	i	x	x	x	x
Cc1ccc(C(C)NC(=S)NCc2ccc(F)cc2)cc1C (stereo not given)	i	-0.7%	14.1µM*	29.5%	9.2%
CC(C)N1CCCCC(NC(=O)c2cccc(F)c2)C1=O (stereo not given)	i	x	x	x	x
Cc1c(-c2ccccc2)nc2ccccc2c1C(=O)O	i	2.6%	i	-15.5%	0.1%
Clc1ccc(-c2csc3ncnc(Sc4nnnn4-c4ccccc4)c23)cc1	x	x	x	x	-14.1%
O=C(Nc1ccc2c(c1)OCCO2)C(c1ccncc1)n1c(=O)c(-c2cc3ccccc3[nH]2)nc2ccccc21 (stereo not given)	i	x	i	28.2µM*	-6.6%
CC(OC(=O)c1ccccc1Nc1ccc(SC(F)F)cc1)C(N)=O (stereo not given)	x	14.1µM*	i	u	-0.2%
Cc1nc(N2CCN(S(=O)(=O)c3ccccc3C#N)CC2)c2c(-c3cccs3)csc2n1	i	23.2%	x	7.4%	14.2%
O=C(CSc1cccc(C(F)(F)F)c1)NCc1ccccc1	i	9.7%	i	11.2µM*	3.6%
CC1(Cc2ccc(Cl)cc2)C(=O)Nc2c(Cl)ccc(Cl)c21 (stereo not given)	i	x	i	-25.9%	u
CC(NCc1ccco1)C(=O)N1CCOCC1 (stereo not given)	i	x	x	x	x
CCn1c(C)c(C)c2cc(C(=O)N3CCN(c4ccccc4)CC3)ccc21	u	27.9%	i	22.4µM*	20.5%
O=C(CCCCn1cnc2c(=S)nc[nH]c21)Nc1ccc(C(=O)O)c(O)c1	i	x	i	9.3%	1.4%
O=C(c1ccccc1)c1ccc2cc(O)ccc2c1	i	-18.3%	i	11.2µM*	-30.5%
O=C(NCC1CCCO1)C(c1cccs1)N(Cc1ccccc1)C(=O)c1ccc(-c2ccccc2)[nH]1 (stereo not given)	x	1.0%	i	15.8µM*	4.0%
O=C(CNC(=O)c1ccccc1)OCC(=O)c1ccc2ccccc2c1	x	x	x	x	0.8%
CC1(C)Oc2ccc(C(=O)N3CCCC3)cc2NC1=O	i	x	x	x	x
CCOc1ccc(C(=O)CCC(=O)N(CC)CC(=O)NCc2cccs2)cc1	i	-4.4%	i	-9.4%	-1.8%
Nc1ccccc1/C=C/c1ccnc2ccccc12	x	x	x	x	-14.0%
Cn1cc(-c2ccc3c(c2)OCO3)c2ccccc21	i	x	i	25.1µM*	1.7%
CCOC(=O)c1ccc(-c2ccc(C=O)o2)cc1	i	4.1%	i	11.2µM*	-35.6%
CNc1nc(Nc2ccc(C)c(Cl)c2)c2cnn(C)c2n1	i	9.7%	i	14.1µM*	1.3%
CC(Nc1cc(N2CCNCC2)ccc1[N+](=O)[O-])c1ccccc1 (stereo not given)	x	-15.5%	i	4.7%	7.8%
C=CC[C@H](CC(=O)NCCO)C(=O)N[C@H](COC(=O)[C@@H](CC=C)Cc1ccc(F)cc1)C(C)(C)C	u	x	i	-16.6%	-6.6%
O=C(N/N=C/c1cccc(Oc2ccccc2)c1)c1cc[n+]([O-])cc1	i	-3.6%	i	-28.2%[0.397 µM]	-0.7%
SMILES	FUS yeast rescue	Mito fusion yeast	Abeta rescue	TDP43 rescue	aSyn yeast inh
O=C(COc1ccccc1)OCC(=O)c1ccc(O)cc1O	i	-1.3%	12.6µM*	24.9%	3.5%
CN1CCCN(C(=O)C2CCCN(C(=O)c3ccc4c(c3)NC(=O)CS4)C2)CC1 (stereo not given)	i	x	x	x	x
Cc1cc2c(s1)c1cnn(Cc3c(Cl)ccc(C)c3F)c(=O)c1n2C	i	x	x	x	x
CC(=O)/C(=C\N(C)C)Sc1ccc(Cl)cc1	i	-4.0%	u	22.4µM*	u
COc1ccc(Nc2nc(-c3sc(C)nc3C)cs2)cc1	i	-0.9%	i	20µM*	-16.3%
COc1cccc(S(=O)(=O)Nc2ccc3c(c2)C(=O)N(C)C[C@H](OC)[C@H](C)CN[C@@H](C)CO3)c1	i	x	i	15.6%	-7.9%
CC(C)(C)c1ccc(-c2cn(C[C@H](Cc3ccccc3)n3c(=O)c4ccccc4n3Cc3ccco3)nn2)cc1	i	x	x	x	x
Cc1cc(Nc2cccc(Cl)c2C)n2nc(Cc3ccccc3)nc2n1	i	x	i	22.4µM*	x
CC(C)CCNC(=O)/C=C/c1ccc(Br)cc1	x	6.1%	i	22.4µM*	-10.0%
COC(=O)C[C@@H]1CC[C@@H]2[C@H](COc3ccc(NC(=O)Nc4c(C)noc4C)cc3C(=O)N2C)O1	i	x	x	x	x
C=CCC[C@H](Cc1ccc(F)cc1)C(=O)OC[C@H](Cc1c[nH]c2ccccc12)NC(=O)[C@@H](CC=C)CC(=O)N(CCO)Cc1ccccc1	15.8µM*	x	i	12.9%	1.8%
COc1cccc(Cn2cc(COC(=O)NCC(C)C)nn2)c1	i	x	x	x	x
NC(=S)NN=C1CCCCCCCCCC1	x	x	i	14.1µM*	13.7%
O=C(c1ccc(Cl)c(Cl)c1)N1CCC(Oc2cccnc2)CC1	i	x	x	x	x
O=C(NCCN1C(=O)S/C(=C\c2cccc(Cl)c2Cl)C1=O)C1=COCCO1	i	9.1%	i	3.98µM*	1.9%
COc1ccc(CNC(=O)c2ccc3c(c2)N(Cc2cc(C)ccc2C)C(=O)CS3)cc1	i	x	i	15.7%	x
Cc1cc(/C=N/NC(N)=S)c(C)n1-c1ccc(Cl)c(Cl)c1	i	3.4%	u	17.8µM*	10.7%
Cc1ccc(C)c(N2CCN(C(=O)c3ccc4[nH]c(C)c(C)c4c3)CC2)c1	i	x	i	-14.1%	x
COc1ccc(-n2c(C)nc3sc4c(c3c2=O)CCC4)cc1	i	21.0%	i	12.6µM*	7.0%
N#Cc1ccc(Cn2ccc3ccc(-c4ccc5ccn(C(=O)c6ccccc6)c5c4)cc32)cc1	i	x	x	x	x
CCN(CC)c1ncnc2c1ncn2[C@H]1CN(Cc2ccc(-c3ccccc3)cc2)C[C@@H](CO)O1	28.2µM*	x	i	2.0%	u
CC(C)CCNC(=O)C1CC(c2ccccc2C(F)(F)F)=NO1 (stereo not given)	i	-5.0%	i	25.6%	2.4%
CC1CCN(c2ccccc2NC(=S)NC(=O)c2cccs2)CC1	i	-10.6%	i	11.5%	0.9%
